Source: ChEMBL document CHEMBL3988442, “University of Dundee, Small-Polar-MMV Screening Library” (2021)

target: Sialic acid-binding Ig-like lectin 9 (Homo sapiens) (UniProt Q9Y336); assay: Hs-Siglec9 ALPHAscreen SOP 20170721; parameters: scale not given: direction of the effect not stated beside the values; settings: 10 µM
Sequence (Q9Y336 whole entry): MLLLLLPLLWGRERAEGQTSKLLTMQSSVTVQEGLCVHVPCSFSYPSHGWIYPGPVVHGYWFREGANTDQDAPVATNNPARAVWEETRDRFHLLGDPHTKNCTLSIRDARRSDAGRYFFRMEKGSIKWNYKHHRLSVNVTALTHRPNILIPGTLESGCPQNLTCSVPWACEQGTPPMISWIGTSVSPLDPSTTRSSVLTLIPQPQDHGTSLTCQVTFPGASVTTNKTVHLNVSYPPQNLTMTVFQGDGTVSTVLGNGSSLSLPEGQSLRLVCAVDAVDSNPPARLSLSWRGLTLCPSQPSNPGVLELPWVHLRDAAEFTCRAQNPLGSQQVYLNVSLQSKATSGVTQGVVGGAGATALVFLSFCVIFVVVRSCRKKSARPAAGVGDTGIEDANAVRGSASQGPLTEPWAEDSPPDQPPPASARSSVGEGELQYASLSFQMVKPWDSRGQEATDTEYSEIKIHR

Structure (SMILES) | Percent Effect [%]
CN(Cc1ccncc1)C(=O)Nc1cnn(CC2CCCO2)c1 (stereo not given) | -2.66
Cc1cccc(-c2ccc(C(=O)NCC3CCOC3)c(=O)[nH]2)c1 (stereo not given) | 7.34
COc1ccc(C2CCCN2C(=O)NCCNc2ncccn2)cc1 (stereo not given) | -2.28
Cc1cc(C)c2nc(CN3CC[C@@H](O)C3)cc(O)c2c1 | 1.78
CCOc1cccc(CNC(=O)NCC(O)c2cccc(F)c2)c1 (stereo not given) | 22.6
CN(C)C1CCN(C(=O)NCc2ccc(Cn3cncn3)cc2)CC1 | 28.9
Cc1nn(C)c(C)c1C1CCCN1C(=O)CCCn1cccn1 (stereo not given) | -4.76
O=C(NC1CCS(=O)(=O)C1)c1sccc1-c1ccc(F)cc1 (stereo not given) | -6.95
O=C(NCCn1ccnc1)c1cccc(F)c1 | -8.53
CCC(=O)N1Cc2nccn2CC(CN(C)Cc2cccnc2)C1 (stereo not given) | -7.3
Cc1nc(N2CCN(C(=O)c3ccc(O)cc3)CC2)c2cnn(C)c2n1 | 5.23
CCOC(=O)C1CCN(C(=O)Cn2ccc3cc(Br)ccc32)CC1 | -2.58
Cc1cccc(CN2C[C@@H]3CN(C(=O)c4ccsc4)C[C@@H]3C2=O)c1 | 6.12
CN(C)S(=O)(=O)c1ccc(OCCNCCn2cccn2)cc1 | -1.53
CN(C)S(=O)(=O)N1CCC2(CCCN(Cc3ccc(F)cc3)C2=O)C1 (stereo not given) | 5.14
CCOc1nnc(CN(C)C2CCCN(c3cccnn3)C2)s1 (stereo not given) | -6.38
Cc1cc(-c2nnn(CCC(N)=O)n2)ccc1F | 8.1
Cn1cc(C(=O)CC2CCCN2C(=O)c2cncc3ccccc23)cn1 (stereo not given) | 2.04
Cc1ccccc1CSCCn1nc2ccccn2c1=O | -4.64
Cn1ccnc1-c1cccc(NC(=O)NCCCO)c1 | 2.52
